In PubChem BioAssay (NCI):
The panel holds about 83,000 compounds, 20% with a hit somewhere; the sample as a whole holds those more often.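 Method: cells in 96-well plates; compound added at one concentration; 48 h incubation; percent growth measured; values under 10 scored active.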 Activity calls are given as the source filed them.

Columns and labels:
Assay in all cases: NCI-60 one-dose screen, 48 h (100 = growth as untreated, 0 = no growth, -100 = all killed)
Details in all cases: 10 µM unless noted
HT29 colon = tested on: HT29 colon
SNB-75 CNS = tested on: SNB-75 CNS
SNB-19 CNS = tested on: SNB-19 CNS
U251 CNS = tested on: U251 CNS
PC-3 prostate = tested on: PC-3 prostate
UACC-62 melanoma = tested on: UACC-62 melanoma
LOX IMVI melanoma = tested on: LOX IMVI melanoma
SK-MEL-28 melanoma = tested on: SK-MEL-28 melanoma
SK-MEL-5 melanoma = tested on: SK-MEL-5 melanoma

Compound	growth (HT29 colon)	growth (SNB-75 CNS)	growth (SNB-19 CNS)	growth (U251 CNS)	growth (PC-3 prostate)	growth (UACC-62 melanoma)	growth (LOX IMVI melanoma)	growth (SK-MEL-28 melanoma)	growth (SK-MEL-5 melanoma)
COc1cc2c(cc1-c1c(C)noc1C)ncc1nc(-c3ccccn3)n([C@H](C)COC(F)F)c12	24.2% (inactive)	34% (inactive)	60.2% (inactive)	48.8% (inactive)	34% (inactive)	23.9% (inactive)	20.9% (inactive)	67.3% (inactive)	
C=C1c2nc3ccccc3n2C=C(c2ccc(Cl)cc2)N1Cc1ccc(OC)cc1	88.8% (inactive)	103% (inactive)	79.1% (inactive)	92.8% (inactive)		68% (inactive)	87.5% (inactive)	88.9% (inactive)	72.3% (inactive)
COc1ccc(SC2c3ccc(C)cc3Oc3nc(N)c(C#N)c(N)c32)cc1 (configuration not stated)	-65.1% (active)	-45.5% (active)	-69.3% (active)	-93.3% (active)	-67.9% (active)	-46.2% (active)	-94.3% (active)	-82.3% (active)	
CCCCCC(=O)Oc1ccc(/C(=C(\C)c2ccc(OC)cc2)c2ccc(OCCN3CCCCC3)cc2)cc1	8.71% (active)	64% (inactive)	74.4% (inactive)	45.4% (inactive)	51.1% (inactive)	6.92% (active)	33.5% (inactive)	27.6% (inactive)	
O=[N+]([O-])c1ccc(Nc2nc(NCCN3CCOCC3)ncc2[N+](=O)[O-])cc1	91.8% (inactive)	76.4% (inactive)	83.9% (inactive)	88.6% (inactive)		84.2% (inactive)	96.8% (inactive)	98% (inactive)	96% (inactive)
CCCCC/C(C=C(C#N)C#N)=C/c1ccccc1	37% (inactive)	96.6% (inactive)	67.1% (inactive)	34.2% (inactive)		48.9% (inactive)	2.03% (active)	84% (inactive)	71% (inactive)
COc1cc(-c2nn(-c3ccc(Br)cc3)cc2C(=O)O)ccc1O	101% (inactive)	92.2% (inactive)	103% (inactive)	109% (inactive)	97.2% (inactive)	109% (inactive)	102% (inactive)	119% (inactive)	
CSc1nc2c(c(=O)[nH]1)C1(C(=O)Nc3ccccc31)c1c(nc(SC)[nH]c1=O)N2	112% (inactive)	99.5% (inactive)	106% (inactive)	97.9% (inactive)	107% (inactive)	99.8% (inactive)	102% (inactive)	105% (inactive)	
N#Cc1c(N)n(CCNC(=O)c2ccccc2)c2nc3ccccc3nc12	104% (inactive)	116% (inactive)	119% (inactive)	115% (inactive)		103% (inactive)	113% (inactive)	123% (inactive)	132% (inactive)
COc1cc2nc(N3CCCC3)nc(Nc3ccccc3)c2cc1OC	-71% (active)	99.5% (inactive)	49.9% (inactive)		29.4% (inactive)	-76.1% (active)	-92.6% (active)	-91.3% (active)	-97.8% (active)
CN(CCCCCl)P(=O)(OCc1ccc([N+](=O)[O-])o1)C(F)(F)c1ccc(CC(=O)NC[C@@H](O)/C=C\[C@@H](O)[C@H](CO)Cc2ccccc2)cc1 (some centres not stated)	77% (inactive)	95.4% (inactive)	102% (inactive)	93.7% (inactive)		74.4% (inactive)	60.4% (inactive)	97.8% (inactive)	97.1% (inactive)
O=C(Cc1ccc(/C=C/C(=O)c2ncc[nH]2)cc1)Nc1ccccc1	4.83% (active)	58.4% (inactive)	22.6% (inactive)	11.3% (inactive)	57.1% (inactive)	68.5% (inactive)	10.1% (inactive)	98.9% (inactive)	
CC(=O)OC[C@H]1O[C@H](OC(C)=O)[C@H](NC(=O)/C=C/CCl)[C@@H](OC(C)=O)[C@@H]1OC(C)=O	54.3% (inactive)	71.3% (inactive)	86.8% (inactive)	45.1% (inactive)	70.4% (inactive)		68.8% (inactive)		
O=C(CN(C(=O)Cn1c(=O)n2nnnc2c2ccccc21)c1ccccc1C(F)(F)F)Nc1ccc(C(F)(F)F)cc1	110% (inactive)	91% (inactive)	95.6% (inactive)	99.1% (inactive)		101% (inactive)	98.9% (inactive)	108% (inactive)	102% (inactive)
CCOc1cc2ncc(C#N)c(Nc3ccc(F)c(Cl)c3)c2cc1NC(=O)CC1CCSS1 (configuration not stated)	-72.5% (active)	-72% (active)	-34.5% (active)	-58.9% (active)	-72.6% (active)	-66% (active)	-81.2% (active)	-79.1% (active)	
COc1cc2c(cc1-c1c(C)noc1C)ncc1nc(C3CCC(F)(F)CC3)n([C@H](C)COC(F)F)c12	17.3% (inactive)	37% (inactive)	47.7% (inactive)	46.8% (inactive)	33.1% (inactive)	17.8% (inactive)	14.8% (inactive)	54.4% (inactive)	
COc1cc(-c2nc3ccccc3[nH]2)ccc1OCc1nnc(-c2ccc(CC(C)C)cc2)o1	75.2% (inactive)	94.3% (inactive)	91.8% (inactive)	69.5% (inactive)	86% (inactive)	92.7% (inactive)	103% (inactive)	93.5% (inactive)	
COc1cc(/C=C/C(=O)c2c(C)oc3nc[nH]c(=O)c23)cc(OC)c1OC	90.7% (inactive)	78% (inactive)	93.6% (inactive)		83.4% (inactive)	87% (inactive)	66.2% (inactive)	93.9% (inactive)	89.9% (inactive)
COc1cccc(NC(=O)c2sc3nc(C)c(C(C)=O)cc3c2N)c1	38.7% (inactive)	22.7% (inactive)	40.2% (inactive)	33.7% (inactive)	47.8% (inactive)	26.7% (inactive)	47.2% (inactive)	71% (inactive)	
COc1cc2nc(N3CCCC3)nc(NCc3ccccc3)c2cc1OC	18.7% (inactive)	69.1% (inactive)	95.6% (inactive)		67.2% (inactive)	97.3% (inactive)	10% (inactive)	57% (inactive)	67.8% (inactive)
Cn1cc(C(=O)c2nc(-c3c[nH]c4ccc(F)cc34)no2)c2cc(F)ccc21	101% (inactive)	79.8% (inactive)	101% (inactive)	100% (inactive)		81.7% (inactive)	95.2% (inactive)	103% (inactive)	92.8% (inactive)
COc1ccc(CN2c3ccccc3Sc3ccccc32)c(C(F)(F)F)c1	2.45% (active)	7.8% (active)	32.7% (inactive)	20.6% (inactive)	26.9% (inactive)		54.7% (inactive)		
